TTR transcr act: TTR transcription activation, primary screen. SH-SY5Y TTR promoter Gaussia luciferase, luminescence; 100% = recombinant luciferase protein wells. activation, % at 16.7 µM. 1.3% of 92,000 active. AID 1117267;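 active = activation above the mean of all tested compounds plus 3 SD, cut at about 9.5% in these data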;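 note: cells exposed to compounds for one day before reading; 0% = median of all test compound wells on the plate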
HuH7 TTR inh: decreases TTR transcription in HuH7 cells in activator counter-screen | inhibition, % at 16.7 µM | AID 1117279 | HuH7 TTR promoter-Gaussia luciferase reporter, luminescence | 4% of 1,100 active | shares compounds with TTR transcr act;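 active = average inhibition above the solvent-only control wells' mean plus 3 SD, cut at about 15% in these data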;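 note: 0% = cells with DMSO only and 100% = cells with inhibitor control FD; inhibitors lower well luminescence so higher value means more inhibition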
TTR up confirm: human TTR transcription activation, confirmation | shares compounds with TTR transcr act | SHSY5Y TTR promoter Gaussia luciferase, luminescence; 100% = purified Lucia enzyme wells, no cells | AID 1117280 | activation, % at 16.7 µM | 1,100 tested, under 10 active;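 active = mean activation above a set limit taken from the earlier primary screen, cut at about 11% in these data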;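 note: 0% = DMSO-treated cells and 100% = recombinant Lucia luciferase without cells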
Numbers without * were called inactive. This is one part of a sample in which hits are shown more often than they occur.

SMILES | TTR transcr act | others
Cc1ccc(Cn2cc(COC(=O)NCC(C)C)nn2)cc1 | 0
Cc1cc(Br)ccc1OCCNCc1ccccc1 | -1
C=CCN(C(=O)[C@@H](CCCC)[C@@H](O)c1ccc(C(C)=O)cc1)c1ccccc1 | 4
Cc1ccccc1CN1CCCCC(NC(=O)c2ccc(-c3ccccc3)cc2)C1=O (stereo not given) | -3
CCCCNCc1cc(OC)c(OCC(N)=O)cc1Br | 1
O=C(NCCN1CCCC1)c1ccccc1Cl | 0
O=S1(=O)c2c(cccc2N2CC[C@@H](O)C2)O[C@@H]2CCN1C2 | 1
COC(=O)c1cc(-c2cccc(C#N)c2)c(=O)n2c1CCC2 | -1
N#Cc1ccc(Oc2ccc(/C=N/O)cn2)cc1 | 81* | HuH7 TTR inh=0;TTR up confirm=-1
Cc1cc(C)c2c(N)c3cccc(C)c3nc2n1 | 12* | HuH7 TTR inh=-4;TTR up confirm=3
C/C=C/C=C\C(=O)Nc1cccc(C2=NOC3(C2)C[C@@H](C(N)=O)N(C(=O)/C(C)=C/C)C3)c1 (stereo not given in full) | -1
COc1ccc(N2CCN(CCCNC(=O)Cn3c(=O)c4cccn4c4cccnc43)CC2)c(OC)c1 | -1
COc1cccc(NC(=O)Nc2c(-c3ccc(C(F)(F)F)cc3)nc3ncccn23)c1 | -1
COCCCNC(=O)c1cccc(OC)c1OC | -2
O=C(CC1C(=O)NCCN1Cc1ccccc1C(F)(F)F)NC1CCCCCC1 (stereo not given) | 10* | HuH7 TTR inh=-7;TTR up confirm=2
CCc1ccc(CCNC(=O)OC2CC3CC2[C@H]2CCCCN2[C@H]3C)cc1 (stereo not given in full) | -1
CC1Cc2ccccc2N1C(=O)CSc1nnnn1C (stereo not given) | 6
COCCN=C1S/C(=C\c2cc(C)n(-c3ccc(F)cc3F)c2C)C(=O)N1C | 0
COC(=O)[C@]12C[C@H](CC(=O)N3CCC(c4ccccc4)CC3)C(=O)N(Cc3ccc(Cl)cc3Cl)C1=C[C@H](C(C)C)O[C@@H]2C1CC1 | 1
COCO[C@@H]1CC(CO)=C[C@H]2OCO[C@H]21 | 7
CCn1c(SCC(=O)Nc2nc(-c3ccccc3)cs2)nnc1-c1ccccc1O | -6
Cc1ccc([N+](=O)[O-])cc1NC(=O)CNC1CCCCC1 | 17* | HuH7 TTR inh=-8;TTR up confirm=0
COc1ccc(Nc2nc3[nH]c(=O)cc(O)c3s2)cc1 | 2
O=C(COC(=O)c1cc[n+]([O-])cc1)Nc1ccccc1Sc1ccccc1 | 0
O=C(Cc1cccc(NC(=O)C2CCCN(C(=O)c3ccccc3)C2)c1)Nc1cccc(C(=O)N2CCCCC2)c1 (stereo not given) | 3
SMILES | TTR transcr act | others
O=C(CN1CCC(NC(=O)c2ccccc2Cl)CC1)NCc1ccccc1 | 0
COC(=O)NCc1ccc2c(c1)OCO2 | -1
c1ccc(-c2nc(N3CCOCC3)c3ccccc3n2)nc1 | -2
C[C@H]1[C@@H](NC(=O)/C=C/c2ccccc2)CC[C@@]23CCCN2C(=O)CCC[C@@H]13 | 0
CCOC(=O)[C@@]12CCCC=C1N(CCc1ccc(Cl)cc1)C(=O)[C@H]2CC(=O)NCCc1ccccc1OC | -2
CCOC(=O)[C@]12CCCC3=C1N(CCC3)C(=O)[C@@H](CC(=O)N1CCC(c3ccccc3)CC1)C2 | 0
COc1ccc2cc(/C=N/NC(=O)CN(c3ccccc3OC)S(=O)(=O)c3ccccc3)c(Cl)nc2c1 | 0
CCOC(=O)C1CCN(C(=O)C(C)(C)NC(=O)Nc2ccc(N(C)C)cc2)CC1 | 0
Cc1ccc(S(=O)(=O)NNC(=O)C2CCN(S(=O)(=O)c3ccc(C)cc3)CC2)cc1 | -1
CCn1c(=O)cc(OCC(=O)NCC2CCCO2)c2ccccc21 (stereo not given) | -2
O=C(O)CNS(=O)(=O)c1cccc(Cl)c1 | 15* | HuH7 TTR inh=-11;TTR up confirm=4
O=C1CN(c2nc(-c3cccnc3)nc3scc(-c4ccccc4)c23)CCN1 | 13* | HuH7 TTR inh=-5;TTR up confirm=-1
Cc1ccc(CNC(=O)O[C@H]2CC[C@@]34CCCN3C(=O)CCC[C@H]4[C@H]2C)cc1 | -1
CN1CCN(NC(=O)c2ccc(COc3ccccc3Br)o2)CC1 | 5
COc1ccc(-c2nc(NC(=O)Cn3c(=O)oc4ccccc43)sc2C)cc1 | -2
CCOC(=O)[C@@]12CCCC=C1N(CCc1ccc(Cl)cc1)C(=O)[C@H]2CC(=O)NCc1ccc(C)o1 | 0
Cc1ccc(S(=O)(=O)N2CC[C@@]3(Cc4ccccc4)Cc4ccccc4C[C@@H]23)cc1 | 1
C#CCN1CC(N(C)CCO)CS1(=O)=O (stereo not given) | 4
O=C(NNS(=O)(=O)c1ccc(F)cc1F)c1csc(-c2cccnc2)n1 | 19* | HuH7 TTR inh=-13;TTR up confirm=0
Cc1ccc2c(c1)C1CS(=O)(=O)N(Cc3ccccc3)C(=O)N1C2 (stereo not given) | 1
C#CCOCCOCCOCCNc1nc(N2CCOCC2)nc(N2CCN(C(=O)[C@H](CC(N)=O)n3cc([C@@H](N)C(C)C)nn3)CC2)n1 | -1
O=C(CCCc1ccccc1)NC1CCSC1=O (stereo not given) | 1
CC(C)CC1(C)NC(=O)N(CC(=O)Nc2ccc3c(c2)CCC3)C1=O (stereo not given) | 11* | HuH7 TTR inh=-26;TTR up confirm=1
COc1ccc(OC)c(/C=C2\SC(=S)N(C(C(=O)O)c3ccccc3)C2=O)c1 (stereo not given) | 16* | HuH7 TTR inh=11;TTR up confirm=-1
O=C(Nc1ccc(N2C(=O)[C@@H]3[C@H](C2=O)[C@@H]2C=C[C@H]3C2)c(Cl)c1)c1ccccn1 | -2
SMILES | TTR transcr act | others
O=C(Nc1ccc(F)cc1)OCc1cn(Cc2cc(F)cc(F)c2)nn1 | 2
CCc1nnc(NC(=O)CSc2nnc(-c3cc4ccccc4cc3O)n2CCOC)s1 | 0
N#Cc1c(F)cccc1NCc1cccs1 | 14* | HuH7 TTR inh=-9;TTR up confirm=1
CCC(c1nnc(SCC(=O)Nc2nnc(-c3ccccc3)o2)n1Cc1ccccc1)N(C)C (stereo not given) | 28*
CC(C)(C)NC(=O)C(c1ccco1)N(Cc1ccc(F)cc1)C(=O)c1snc(C(N)=O)c1N (stereo not given) | 10* | HuH7 TTR inh=1;TTR up confirm=0
O=C(O)c1cccc2c1Cc1cc(Cl)ccc1-2 | 4
O=C(Nc1c(-c2ccc(F)cc2)nc2ncccn12)c1ccccc1 | 2
O=S(=O)(Nc1ccccn1)c1ccc(Br)cc1 | 2
Cc1ccccc1CCN(CC(=O)NCc1ccc(F)cc1)C(=O)c1csnn1 | 0
CCc1cccc(NC(=O)CN2C(=O)NC3(CCCCCCC3)C2=O)c1 | 3
CC(NC(=O)C(=O)NCC1CCCO1)c1ccccc1 (stereo not given) | -1
COc1ccccc1CC1(C)C(=O)Nc2c(Cl)cccc21 (stereo not given) | 8
O=C(CN[C@@H](Cc1c[nH]c2ccccc12)C(=O)NCCc1c[nH]c2ccccc12)NC1CCCCC1 | -1
CC(C)=CC([C@]12C[C@H](CO)N[C@@H]1Nc1ccccc12)S(=O)(=O)c1ccccc1 (stereo not given in full) | 0
CSc1ncccc1C(=O)OCc1ccccc1F | 5
Cn1cccc1/C=N/NC(N)=S | 1
Nc1c(C(=O)NCC(O)c2ccccc2)cnn1-c1ccccc1 (stereo not given) | 0
Cc1onc(C(=O)N2CCN(C(c3ccc(F)cc3)c3ccc(F)cc3)CC2)c1[N+](=O)[O-] | -3
